# D2 PAM-1: Beta-Arrestin HTS for Positive Allosteric Modulators of the Human D2 Dopamine Receptor: Potentiators | D(2) dopamine receptor (Homo sapiens), P14416 | potentiation, % (concentration not given with the values) | 0.23% of 360,000 active | DiscoveRx D2 beta-arrestin cells, luminescence, 90 min; 100% = 57 uM dopamine signal | AID 624464, 2012; in the data active means potentiation above about 50%; inconclusive means mostly about 30% to 49%
# Target sequence (P14416 whole entry, looked up): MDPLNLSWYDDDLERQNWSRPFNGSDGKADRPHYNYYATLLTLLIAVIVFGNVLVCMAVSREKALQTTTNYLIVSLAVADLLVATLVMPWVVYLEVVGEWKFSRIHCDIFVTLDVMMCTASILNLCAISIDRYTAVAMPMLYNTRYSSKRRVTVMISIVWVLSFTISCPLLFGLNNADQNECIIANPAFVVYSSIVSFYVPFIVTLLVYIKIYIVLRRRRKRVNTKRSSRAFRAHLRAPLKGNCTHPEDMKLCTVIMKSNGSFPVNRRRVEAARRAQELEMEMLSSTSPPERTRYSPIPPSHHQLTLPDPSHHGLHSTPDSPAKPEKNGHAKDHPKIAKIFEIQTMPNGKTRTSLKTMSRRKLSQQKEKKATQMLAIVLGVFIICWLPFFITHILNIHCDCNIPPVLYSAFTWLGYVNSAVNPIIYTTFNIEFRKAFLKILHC
#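 D2 cells co-treated with compound plus 50 nM dopamine (EC20) for 90 min at 37 deg C to detect potentiation. Beta-arrestin recruitment was read as enzyme-fragment luminescence after 1 h at ambient temperature. Full response was set by 57 uM dopamine.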
# D2 PAM-2: HTS Assay for Positive Allosteric Modulators of the Human D2 Dopamine Receptor: Primary Screen for Potentiators | AID 485347, 2010 | HEK293 T-REx D2, calcium flux, EC20 dopamine potentiation | potentiation, % at 10 µM | D(2) dopamine receptor (Homo sapiens), P14416 | 0.34% of 340,000 active;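 active means potentiation over 3 SD above the plate norm, cut at about 30% in these data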; further: 0% is about no effect
#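 Using a no-wash calcium dye in inducible, force-coupled HEK293 Trex cells expressing D2, we tracked fluorescence each second for 180 s after compound, then for 180 s after EC20 dopamine to detect augmented signalling.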
# D2 ag-1: Beta-Arrestin HTS for Positive Allosteric Modulators of the Human D2 Dopamine Receptor: Agonists. 0.084% of 360,000 active. DiscoveRx PathHunter D2 beta-arrestin, luminescence, 90 min; 100% = 57 uM dopamine signal. activation, % (concentration not given with the values); in the data active means activation above about 40%; inconclusive means between about 15% and that limit
#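 DiscoveRx PathHunter D2 beta-arrestin cells (2,100/well) attached overnight, then compound-stimulated 90 min at 37 C in HBSS/10 mM HEPES/0.1% Tween-20 buffer; beta-galactosidase complementation read by luminescence after 1 h at ambient temperature. Dopamine 57 uM final (EC100) as control.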
# D2 ag-2: HTS Assay for Allosteric Agonists of the Human D2 Dopamine Receptor: Primary Screen for Agonists | activation, % at 2 µM | 0.53% of 340,000 active | HEK293 T-REx D2 cells, calcium flux agonist mode | D(2) dopamine receptor (Homo sapiens), P14416;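 active means activation over 3 SD above normal in the single-dose calcium agonist read, cut at about 30% in these data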; further: 0% is about no effect
#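 HEK293 Trex D2 cells, tetracycline-induced, o/n 30 C 5% CO2; no-wash Ca dye, RT 30–90 min; 10-cycle baseline, 23 nl cpd added, kinetic Ca read 180 s; agonist hits = positive Ca response.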
# D2 antagonist: HTS Assay for Allosteric Antagonists of the Human D2 Dopamine Receptor: Primary Screen for Antagonists; D(2) dopamine receptor (Homo sapiens), P14416; HEK293 TREx D2 cells, calcium flux, dopamine EC80; 2% of 340,000 active; inhibition, % at 10 µM; in the data active means inhibition above about 30%; inactive means below that, where a call was filed; further: 0% is about no effect
#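 Tetracycline-induced HEK293 T-REx cells expressing D2 force-coupled to calcium signalling were dye-loaded, exposed to compound for 180 s, then challenged with an EC80 of dopamine; calcium flux was followed kinetically for a further 180 s.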
# * = called active by the depositor; u = inconclusive; x = no result shown. In the library only some 2.4% were active in any assay of this set; here they are far more common.
SMILES,D2 PAM-1,D2 PAM-2,D2 ag-1,D2 ag-2,D2 antagonist
COc1ccc(Cn2ccnc2SCC(=O)Nc2ccc3c(c2)OCCO3)cc1,x,11.4,x,0.2,x
Cc1ccc(N2CCN(CC3CC=CCC3)CC2)cc1 (stereo not given),-15.4,-16.3,-1.8,0.2,36.5*
COC(=O)c1cc(C(=O)OCC(=O)NC2CCS(=O)(=O)C2)cc([N+](=O)[O-])c1 (stereo not given),4.3,-2.6,1.6,1.4,-3.4
CSc1nsc(SCC(=O)Nc2ccc(C(N)=O)cc2)n1,2.3,x,-1.0,-3.1,37.4*
Cc1nn(C)c(C(=O)NCc2ccc(Cl)cc2)c1Cl,-8.5,-15.9,1.8,-1.0,44.4*
Cc1ccc(Cl)cc1N1CCN(c2nc3ccccc3c3nc(-c4cccnc4)nn23)CC1,x,-3.5,x,-0.5,x
C/C(=N\Nc1cccc([N+](=O)[O-])c1)c1cc(F)ccc1O,-15.8,18.1,-11.7,-1.3,35.1*
O=C1NCCCCC1NC1CC(=O)N(c2ccccc2)C1=O (stereo not given),19.0,x,-2.2,x,x
CC1CCC/C(=N/Nc2ccc([N+](=O)[O-])cc2[N+](=O)[O-])C1 (stereo not given),74.4*,-0.6,7.3,1.4,-6.7
CCOC(=O)C1CCCN(C(=O)CSc2ccc(NC(C)=O)cc2)C1 (stereo not given),5.5,-10.5,u,33.7*,-7.8
COc1ccc(-c2nc(CSCC(=O)N3CCc4ccccc4C3)c(C)o2)cc1OC,-9.7,22.2,-7.1,0.4,45.3*
Clc1c(Cl)c(Cl)c2n[nH]nc2c1Cl,-4.9,0.5,-4.7,4.8,38.1*
COCCNc1nc(NCc2ccccc2)c2cnn(C)c2n1,-7.5,x,0.2,x,x
CC1(C)CC(=O)/C(=C(\O)CCCN2C(=O)c3ccccc3C2=O)C(=NCC(=O)O)C1,-3.0,15.0,1.5,0.6,-8.8
CCC1(OC(=O)CN(C)C)C(=O)OCc2c1cc1n(c2=O)Cc2cc3c(N)cccc3nc2-1 (stereo not given),-2.6,x,2.8,x,x
N#Cc1cc(C(=O)c2cc(F)ccc2O)cn(-c2nccs2)c1=O,-4.5,2.4,0.0,116.4*,34.2*
Cc1ccccc1-n1c(-c2ccncc2)n[nH]c1=S,-2.5,8.1,-2.2,2.0,16.7
Cc1ccc(CNC(=O)Cn2c(=O)n(-c3ccc(C)cc3)c(=O)c3c2c2cc(C)ccc2n3C)cc1,x,5.9,x,0.1,x
CCOC(=O)C1CCCN(CC(=O)Nc2nc(-c3ccccc3)cs2)C1 (stereo not given),0.5,-3.0,-4.3,-0.5,-0.6
COc1cc(NC(=O)CN2C(=O)C(c3ccc(C)cc3)=NC23CCCCCC3)cc(OC)c1,x,-8.2,x,0.0,x
CN(C)S(=O)(=O)c1cccc(NC(=O)c2ccc(OC(F)(F)F)cc2)c1,-31.4,-23.6,0.6,-0.5,46.3*
COc1ccccc1NC(=O)c1ccc2c(c1)nnn2C,-1.6,3.1,-6.0,-0.4,71.0*
Cc1ccc(S(=O)(=O)/N=C2/C=C(C3C(=O)CC(C)(C)CC3=O)C(=O)c3ccccc32)cc1,110.1*,0.5,10.5,-0.4,5.8
O=C(C1CCN(c2nnc(-n3cccc3)s2)CC1)N1CCN(Cc2ccc3c(c2)OCO3)CC1,-3.5,-19.7,3.7,71.4*,31.5*
O=C(NCCN1C(=O)S/C(=C\c2cccnc2)C1=O)c1ccc([N+](=O)[O-])s1,18.6,-0.7,2.5,-0.9,33.2*
O=C(Nc1ccc(S(=O)(=O)Nc2ccccc2)cc1)c1ccc(CN2CCOCC2)cc1,4.5,2.5,7.3,2.9,-14.6
N#C/C(=C\c1ccc(-c2ccc(F)cc2)o1)C(=O)Nc1nc(-c2cccs2)cs1,-37.9,-2.5,-6.4,-0.1,5.0
CCn1cnc2sc(C(=O)N(Cc3ccc(N(C)C)cc3)Cc3ccco3)c(C)c2c1=O,5.3,2.5,0.6,0.5,31.6*
